Screening data deposited in PubChem by Center for Chemical Genomics, University of Michigan.
Only a selection was taken, and hits are over-represented in it overall.
Dicer processing – inhibitors of human Dicer processing of pre-microRNA; Q9UPY3; cat-ELCCA pre-miR-21 Dicer processing, chemiluminescence; hits give high values; z-score at 25 µM; 47,000 tested, 6% active; in the data active = z-score above about 3, passing the limit was not always enough;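 also: higher signal means more uncleaved substrate so more Dicer inhibition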
A number is an active result; – = inactive.

SMILES	Dicer processing
Nc1cccc(-c2nc3ccccc3[nH]2)c1	–
Cc1ccc(S(=O)(=O)N2CCN(c3ncc(C(F)(F)F)cc3Cl)CC2)cc1[N+](=O)[O-]	–
CCNc1nc(NC(C)(C)C)nc(Oc2ccc(=O)n(-c3ccccc3)n2)n1	–
Cn1ccc(N2C(=O)c3ccccc3C2=O)n1	–
O=C(N1CCCCC1)N1c2ccccc2Sc2ccccc21	–
CC(C)c1ccc(C2C(C(=O)c3cccs3)=C(O)C(=O)N2CCN2CCOCC2)cc1 (centres undefined)	–
Cc1ccc(S(=O)(=O)Oc2cc(S(=O)(=O)c3ccccc3)ccc2[N+](=O)[O-])cc1	–
N#Cc1c(C(F)(F)F)cc(-c2cccs2)nc1Sc1ccccc1NC(=O)c1cccs1	–
Cc1cccc(C)c1NC(=O)N(Cc1ccccc1)C(=O)CC#N	–
O=c1oc2ccccc2n1Cc1ccccc1Cl	4.9
O=C1C(=O)N(Cc2ccccc2)c2ccccc21	–
CCOc1ccc(N2C(=O)C3C(c4ccc(C)cc4)OC4(C(=O)c5ccccc5C4=O)C3C2=O)cc1 (centres undefined)	3.39
CCOC(=O)c1cc2ccccc2c(=O)s1	–
CCOC(=O)c1c(N)sc2c1CCC2	–
Cc1ccc(C)n1-c1ccc(C2(O)CCSc3ccccc32)cc1 (centres undefined)	–
O=C(O)CCC1CCCCCCCCCCC1	–
Cc1cc(C=C2C(=O)NC(=S)NC2=O)cc(C)c1O	–
CCSc1nnc2c(n1)OC(c1ccc(N(C)C)cc1)Nc1ccccc1-2 (centres undefined)	–
CCCSc1nc(N2CCCC2)c2c(c1C#N)CC(C)(C)OC2	3.6
CC(C)c1ccc(C2/C(=C(\O)c3ccc(Cl)cc3)C(=O)C(=O)N2CCCn2ccnc2)cc1 (centres undefined)	–
CCOc1cc(N2CCOCC2)c(OCC)cc1NS(=O)(=O)C(C)C	–
O=C(c1ccc(Br)o1)N(Cc1ccccc1)Cc1ccccc1	–
CCOC(=O)c1sc(N2C(=O)C(=O)/C(=C(/O)c3ccc(F)cc3)C2c2ccc(F)cc2)nc1C (centres undefined)	–
CCc1ccc(OCc2nc(-c3cccnc3)no2)cc1	–
COc1ccc(N2C(=O)CC(N3CCN(C)CC3)C2=O)cc1 (centres undefined)	–
SMILES	Dicer processing
CSc1ccc(C2Nc3ccccc3NC3=C2C(=O)CC(c2ccccc2)C3)cc1 (centres undefined)	–
O=c1c2cnn(-c3ccccc3)c2nnn1/N=C/c1ccc(Cl)cc1	–
Fc1ccc(C2Sc3ccccc3N=C3c4ccccc4CCC32)cc1 (centres undefined)	–
O=C1CC(c2ccccc2)CC2=C1C(c1ccsc1)Nc1ccccc1N2 (centres undefined)	–
CC(C)c1ccc(NC(=O)CSc2ncc(-c3ccc(Cl)cc3)n2C)cc1	–
CCc1ccnc(NS(=O)(=O)c2ccccc2)c1	3.8
O=C(CSc1nncc2ccccc12)Nc1ccccc1	–
CCc1nc(C)cn1S(=O)(=O)c1cc(Br)ccc1OC	–
O=C1c2oc3ccccc3c(=O)c2C(c2ccccc2F)N1c1ccccn1 (centres undefined)	–
CCCc1[nH]nc2c1C(c1ccc(C(=O)OC)cc1)C(C#N)=C(N)O2 (centres undefined)	–
CCOC(=O)Nc1c(C(=O)OCC)[nH]c2ccc(F)cc12	–
Cc1cccc2c1[nH]c1nc(SCC(C)C)nnc12	–
Cc1ccnc(NC(c2cc(C)ccc2O)c2ccc3cccnc3c2O)c1 (centres undefined)	11
COc1ccc(OC)c(C2Sc3ccccc3NC3=C2C(=O)c2ccccc23)c1 (centres undefined)	–
C#CCn1c(=O)c2c(ncn2C)n(C)c1=O	–
Cc1nc(-c2ccccn2)nc(NCCNc2cccc(C(F)(F)F)n2)c1Cl	–
O=c1oc(/C=C/c2ccccc2)nc2sc3c(c12)CCC3	4.85
Cc1ccc(N2C3=C(C(=O)CC(C)(C)C3)C(c3cn(C)nc3C)C3=C2CC(C)(C)CC3=O)cc1	–
S=c1[nH]c2cc(Cl)cc(Cl)c2o1	–
CC(C)C1Oc2ccccc2C2CC(c3ccccc3O)=NN21 (centres undefined)	5.6
CC1(C)Cc2cc3c(cc2C(SCc2ccccc2)=N1)OCCO3	–
C1=C(c2ccccc2)SC=C(c2ccccc2)S1	–
O=C(NNC(=S)Nc1ccc(F)cc1)C(O)(c1ccccc1)c1ccccc1	–
CCOC(=O)C(C(=O)NCC1CCCO1)C1CCCCC1 (centres undefined)	4
O=S(=O)(c1ccc(Cl)cc1)c1nc2ccc(Cl)cc2s1	–
SMILES	Dicer processing
Cc1onc(-c2c(Cl)cccc2Cl)c1C(=Nc1ccccc1)N1CCCC1	–
CC(C)CC(=O)NS(=O)(=O)c1ccc(NS(C)(=O)=O)cc1	–
COc1ccc2c(c1)c(=O)oc1cc(O)ccc12	–
CN(C)CCN1C(=O)C(O)=C(C(=O)c2cccs2)C1c1ccncc1 (centres undefined)	4.1
Cc1ccccc1-c1nc(NC(=O)CSc2ncnc3sc(C)c(C)c23)ns1	3
O=C(Nc1ccc(Cl)cc1)N1CCOCC1	–
CCS(=O)(=O)n1nc(-c2ccco2)nc1SCc1ccccc1	–
COC(=O)c1nc2nc(C)cc(C)n2n1	–
C=CCOc1ccc(C(Nc2ccccn2)c2ccc3ccc(C)nc3c2O)cc1 (centres undefined)	–
O=C(NCc1sccc1COc1ccc(Cl)cc1)Nc1ccccc1F	4.54
